For 59 molecules, survival results are on record in PubChem BioAssay AID463173 (ICCB-Longwood Screening Facility, Harvard Medical School, 2010).

Among all 52,000 compounds or so, about 1,700 (3.3%) were called active. This is one part of a sample in which actives are shown more often than they occur. Rule as the data show it: active = survival mostly below about 52% (no sharp cut-off); inactive = mostly above about 56%.

The experiment concerns Wild type. In words: growth inhibition of S. aureus wild type versus tarO mutant, primary screen, teichoic acid synthesis inhibitors, RN4220, OD600 (AID 463173). The settings on record: S. aureus RN4220 wild type/DeltatarO growth, OD600, 18 h, active compounds read low, screened at 18.75 µg/mL (by protocol).
As for `COc1ccccc1N1CCN(c2ncnc3c2cnn3-c2ccc(C)cc2)CC1`, the survival is 63% (inactive). For `COc1ccc(C(=O)NCc2ccc3c(c2)CCN3C(=O)c2ccccc2)cc1`, the survival was 82% (inactive). In the case of `COc1cc(NC(=O)c2cc3c(s2)-c2ccccc2OC3)cc(OC)c1OC`, the survival is 53% (inactive). With `CCOc1ccc(-c2nc(Cn3c(=O)cc(C)c4c(C)nn(-c5ccc(C)cc5)c43)c(C)o2)cc1`, the survival was 87% (inactive). For `O=C(O)c1ccccc1NC(=O)N1c2ccccc2Sc2ccccc21`, the survival was 28% (inactive). Under `CCCCN(C)C(=O)C1CCC(Cn2c(=O)[nH]c3ccsc3c2=O)CC1` (centres undefined) stands -2% (active); under `Cc1ccc(NC(=O)C(=O)NCCc2sc(-c3ccc(Cl)cc3)nc2C)cc1C`, 126% (inactive); under `CC(=O)Nc1c(C)nn(-c2ccccc2)c1N1CCC(C(=O)NCc2cccc(F)c2)CC1`, 1% (active).

On to `Cc1c(Cl)cccc1NC(=O)Cn1nnc(-c2nc(-c3ccccc3)no2)c1N`, for which the survival was 55% (inactive). Under `O=C(CCn1ccc2cc(S(=O)(=O)N3CCCC3)ccc21)NCc1ccccc1Cl` stands 14% (active); under `COC(=O)c1c(NC(=O)CCCOc2ccc(C)cc2)sc2c1C(C(=O)OC)CC2` (centres undefined), 1% (active). On to `CCCCc1nc2ccccc2n1CC(=O)N(COCC)c1c(C)cccc1CC`, for which the survival was -1% (active). With `CCc1ccc(OCC(=O)Nc2c(C(=O)c3ccccc3)oc3ccccc23)cc1`, the survival is 65% (inactive). With `CC(C)COc1ccc(Nc2ncnc3ccc(Br)cc23)cc1` the figure was 79% (inactive).

In the case of `Cc1cccc(Oc2coc3cc(OCC(=O)NC4CCCCC4)ccc3c2=O)c1`, the survival is 80% (inactive). With `O=C(/C=C/c1cn(CC(O)CN2CCc3ccccc32)c2ccccc12)c1ccc(Br)cc1` (centres undefined) the figure was 70% (inactive). On to `CC(C)c1cc(-c2nc(-c3ccccc3)no2)n[nH]1`, for which the survival is 71% (inactive). As to `CCOC(=O)C1CCCN(S(=O)(=O)c2ccc3[nH]c(=O)oc3c2)C1` (centres undefined), the survival was 88% (inactive). For `COCCCNC(=O)c1ccc(Cn2c(=O)c3ccccc3n(CC(=O)Nc3ccc(C)cc3C)c2=O)cc1`, the survival is 100% (inactive). Under `COCCCNC(=O)c1cc2cc(S(=O)(=O)N3CCCCC3)ccc2n1C` stands 73% (inactive). In the case of `CC(C)(CO)NC(=O)c1cc(-c2ccc(Cl)cc2Cl)on1`, the survival was 123% (inactive).

Consider `Cc1cccn2c(=O)c3cc(C(=O)NCC(C)C)sc3nc12`, for which the survival is 80% (inactive). Under `C/C(=N/OCC(=O)Nc1sc2c(c1C#N)CCCC2)c1cccs1` stands 111% (inactive); under `CC(=O)Nc1cc(C(=O)NCc2ccc(C)cc2)ccc1S(=O)(=O)c1ccc(Cl)cc1`, 85% (inactive). As for `CC1(c2ccccc2)CC(C)(C)N(C(=O)c2ccccc2Cl)c2ccccc21` (centres undefined), the survival was -2% (active). Under `Cc1ccc(CNC(=O)C(=O)NCC(c2ccco2)S(=O)(=O)c2cccs2)cc1` (centres undefined) stands 75% (inactive); under `CC(C)c1ccc2oc(-c3cc(NC(=O)c4cccs4)ccc3Cl)nc2c1`, 7% (active). Under `COc1ccccc1NC(=O)CCCc1nnc2n(C)c(=O)c3sccc3n12` stands 97% (inactive); under `Cc1cccc2c1-c1sc(C(=O)N(C)c3cccc(Cl)c3)cc1CO2`, 0% (active); under `CCn1c(CC(=O)Nc2ccccc2)n[nH]c1=S`, 107% (inactive). With `COCCCNC(=O)C(=O)NCC(c1ccc2c(c1)OCO2)N1CCOCC1` (centres undefined) the figure was 87% (inactive). For the molecule `Cc1cccc(OCC(=O)Nc2c(C(=O)N3CCN(c4ccccc4)CC3)oc3ccccc23)c1`, the survival was 86% (inactive). Under `C=Cc1ccc(Cn2c(C(=O)O)c(CNCCc3ccccc3)c3ccc(C)cc32)cc1` stands 69% (inactive). Regarding `CSc1ccc(CNC(=O)c2ccc3c(c2)N(C)C(=O)C2CCCCN32)cc1` (centres undefined), the survival was 83% (inactive). Regarding `Cc1ccn2c(Nc3ccccc3C)c(-c3ccc(N4CCOCC4)cc3)nc2c1`, the survival is 113% (inactive). Take `Cc1ccc2oc(=O)n(CCNC(=O)Nc3ccccc3Cl)c2c1`: the survival was 90% (inactive).

In the case of `CCC(=O)n1nc(-c2ccc(OC)cc2)nc1SC`, the survival was 100% (inactive). With `Fc1ccc(C(NCCc2ccc(Cl)cc2)c2nnc(-c3ccccc3Cl)o2)cc1` (centres undefined) the figure was 11% (active); with `CCCCN(CCCC)CCNC(=O)CN1C(=O)CSc2ccc(S(=O)(=O)N3CCCCC3)cc21`, 110% (inactive); with `CCc1c(CN2CCN(c3ccccc3F)CC2)csc1C`, 52% (inactive). Regarding `CCCOc1ccc(-c2nc3ccccc3c(=O)o2)cc1`, the survival was 70% (inactive).

`CC(=O)c1ccc(S(=O)(=O)Nc2ccc(-c3cn4c(C)csc4n3)cc2)cc1`: the survival was -6% (active). In the case of `COc1ccc(CCNCc2ccc3c(c2)n(C)c(=O)n3C)cc1OC`, the survival is 111% (inactive). Regarding `CCOc1ccc(C(=O)N2CCC(c3ccncc3)CC2)cc1`, the survival is 78% (inactive). Under `CCOc1ccc(NC(=O)CN2CCN(CC(=O)Nc3ccc(N(CC)CC)cc3)CC2)cc1` stands 80% (inactive); under `Cc1nc(CC(=O)Nc2ccc(C)c(C)c2)cs1`, 80% (inactive).

In the case of `O=C(NCCc1nc2ccccc2n1Cc1ccccc1F)c1ccc(F)cc1`, the survival is 82% (inactive).

Take `CCOc1ccc(CCNC(=O)c2cnc3c(-c4ccc(F)cc4)c(C)nn3c2C)cc1`: the survival was 85% (inactive). Consider `COc1ccc(CCNC(=O)c2ccc3c(c2)N(Cc2cccc(C)c2)C(=O)c2ccccc2S3(=O)=O)cc1OC`, for which the survival is 101% (inactive). Under `CCc1ccc(C2C(C(=O)Nc3ccccc3)=C(C)Nc3c(C(=O)Nc4ccc(C)cc4)cnn32)cc1` (centres undefined) stands -1% (active).

For `Cc1cccc(NC(=O)c2cc(-c3ccc4c(c3)OCCO4)on2)c1`, the survival is 78% (inactive). On to `COC(=O)c1ccc(Cn2nc(-c3ccc(C)cc3)ccc2=O)cc1`, for which the survival is 145% (inactive). With `CC(C)(C)c1ccc(Oc2ccc(NC(=O)CCC(=O)OCC(=O)c3ccccc3)cc2)cc1` the figure was 86% (inactive); with `O=c1cc2nc(-c3ccccc3)nc(SCc3cccc(Br)c3)n2[nH]1`, 73% (inactive). Under `CCOC(=O)c1cc(-c2ccccc2)n(-c2cccc(C(=O)Nc3cccc(C(C)=O)c3)c2)c1C` stands 70% (inactive). As for `Cc1cc(N2CCCCC2)nc2ccc(NC(=O)c3cccc(F)c3)cc12`, the survival was 46% (inactive). Under `Cc1nn(Cc2ccccc2)c(C)c1CC(=O)O` stands 109% (inactive); under `Clc1ccccc1C(c1nnnn1Cc1ccco1)N1CCN(Cc2ccco2)CC1` (centres undefined), 111% (inactive); under `CC1CCCN(c2csc3ccccc3c2=O)C1` (centres undefined), 97% (inactive).
